Measurements from PubChem BioAssay AID1053188 (Broad Institute, 2014).
Where “and” joins values, the source holds several entries; their conditions need not be identical. Equal values may be shown once. Among all 83,000 compounds or so, about 780 (0.94%) were called active.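 The calls were made as follows: active = mean inhibition of at least 50% with a set share of replicates also reaching that level; inconclusive = no clear call, values can overlap the other calls; inactive = the rest.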 The sample as a whole holds a higher share of actives than the screen did.

experiment: inhibitors of CD40-induced NF-kB signaling, primary screen, BL2 cells, luciferase reporter, single point (AID 1053188); settings: CD40L-induced, 4 h, at 10 µM, stronger effect = higher value;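 also: 0% = neutral control wells and 100% = IKK inhibitor VII at 50 µM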

Q: With `CCC(C)(O)C(=O)OC1C(=O)OC2CC3C(C)=CC(=O)C(O)C3(C)C3C4(O)OCC23C1C(C)C4O` (stereo not given) as the compound, how does the inhibition read?
A: The inhibition was 107% (active).

Q: For `Cc1ccc(C(C)C)c(OCC(=O)N2CCN(CC(=O)N3CCOCC3)CC2)c1`, which inhibition is on record?
A: Its inhibition is -7.63% (inactive).

Q: With `CCOC(=O)C1(CCc2ccccc2)CCN(Cc2ccco2)CC1` as the compound, how does the inhibition read?
A: The inhibition was 11.2% (inactive).

Q: Which inhibition does the source give for `CC(=O)N1C[C@@H]2C(c3ccc(Br)cc3)[C@H](C1)N2C` (stereo not given in full) here?
A: Its inhibition is -3.1% (inactive) and 2.67% (inactive).

Q: For `N=c1ccccn1Cc1ccccc1`, which inhibition is on record?
A: Its inhibition is 5.42% (inactive).

Q: Which inhibition does the source give for `Cc1cc(C(=O)OCC(=O)Nc2c(F)cccc2F)c(C)n1C1CC1` here?
A: Its inhibition is -11.1% (inactive).

Q: With `CC(=O)OC1C2(CC3N4C(=O)C5(CO)SSC4(CC31O)C(=O)N5C)OC(C)C(C)(C)C2=O` (stereo not given) as the compound, how does the inhibition read?
A: Its inhibition is 107% (active).

Q: Which inhibition does the source give for `Cc1nn(-c2ccccc2)c(C)c1NC(=O)COC(=O)Cc1ccccc1` here?
A: Its inhibition is 3.56% (inactive).

Q: Which inhibition does the source give for `Cc1nc2ccc(N3CCN(C)CC3)cc2nc1C` here?
A: The inhibition was -20.7% (inactive).

Q: For `c1ccc(CC2CCCCN2)cc1` (stereo not given), which inhibition is on record?
A: Its inhibition is -1.33% (inactive).
